Data published in PubChem BioAssay (EPA / NIEHS).
The source made the active and inactive calls. The calls were made as follows: active = hit-call score of the fitted dose curve at least 0.9, where 1 is the maximum; inactive = score below 0.9.

Assays:
[1] = ATG_CRE_CIS: Attagene CIS-FACTORIAL HepG2 Assay for human cAMP Responsive Element (CRE) binding protein 3 (AID 2282926); conditions: HepG2 CRE cis-reporter, Attagene multiplexed mRNA; actives raise or lower the signal
Procedure, shortened: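 We dosed HepG2 cells bearing multiple cis-promoter reporter units for 24 h and measured reporter mRNA by RT-PCR with capillary electrophoresis detection. Bidirectional concentration-response fitting used DMSO as negative control.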

[2] = biological target: CCAAT/enhancer-binding protein beta (Homo sapiens) (UniProt P17676); test: ATG_C_EBP_CIS: Attagene CIS-FACTORIAL HepG2 Assay for human CCAAT/Enhancer Binding Protein (C/EBP) beta (AID 2282927); conditions: HepG2 Attagene cis-factorial transcription factor reporter; actives raise or lower the signal
Chain of CCAAT/enhancer-binding protein beta (Homo sapiens) (P17676 whole entry, looked up, the tested form may be a part): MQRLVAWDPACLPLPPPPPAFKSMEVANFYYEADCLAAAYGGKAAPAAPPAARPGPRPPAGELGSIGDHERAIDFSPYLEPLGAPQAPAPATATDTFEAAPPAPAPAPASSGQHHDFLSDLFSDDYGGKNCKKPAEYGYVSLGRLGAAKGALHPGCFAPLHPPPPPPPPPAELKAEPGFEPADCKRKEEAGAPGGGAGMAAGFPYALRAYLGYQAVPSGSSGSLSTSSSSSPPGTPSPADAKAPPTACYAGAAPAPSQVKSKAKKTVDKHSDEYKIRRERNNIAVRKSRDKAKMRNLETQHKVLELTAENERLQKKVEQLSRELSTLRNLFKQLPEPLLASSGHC
Procedure, shortened: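 Chemical-treated HepG2 cells (24 h) bearing cis-regulated reporter constructs were processed for total RNA, then reverse transcription, PCR amplification, fluorescent primer extension and fragment analysis; gain- and loss-of-signal were fitted against DMSO.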

[3] = ATG_CMV_CIS: Attagene CIS-FACTORIAL HepG2 Assay for human CMV (Internal Marker) (AID 2282928); conditions: HepG2 CMV promoter reporter, transcription factor profiling; actives raise or lower the signal;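 also: endpoint acts as a background internal control marker rather than a target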
Procedure, shortened: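 After transient transfection of HepG2 with reporter transcription units driven by cis-regulatory promoters, cells receive test chemical for 24 h. Labeled reporter amplicons, digested with HpaI, are sized and quantified by capillary electrophoresis against DMSO.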

[4] = ATG_DR4_LXR_CIS: Attagene CIS-FACTORIAL HepG2 Assay for human Liver X Receptor (LXR), DR4 submotif (AID 2282929); conditions: HepG2 Attagene DR4 cis-reporter, mRNA transcription; actives raise or lower the signal
Procedure, shortened: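 HepG2 cells transiently transfected with cis-promoter-driven multiplexed reporter units (DR4 element) were dosed for 24 h. Reporter mRNA was quantified by RT-PCR, fluorescent primer extension, HpaI digestion and capillary electrophoresis; bidirectional fitting versus DMSO baseline.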

[5] = biological target: Aryl hydrocarbon receptor (Homo sapiens) (UniProt P35869); test: ATG_Ahr_CIS: Attagene CIS-FACTORIAL HepG2 Assay for human Aryl Hydrocarbon Receptor (Ahr) (AID 2282930); conditions: HepG2 AhR cis-factorial reporter transcription; actives raise or lower the signal
Chain of Aryl hydrocarbon receptor (Homo sapiens) (P35869 whole entry, looked up): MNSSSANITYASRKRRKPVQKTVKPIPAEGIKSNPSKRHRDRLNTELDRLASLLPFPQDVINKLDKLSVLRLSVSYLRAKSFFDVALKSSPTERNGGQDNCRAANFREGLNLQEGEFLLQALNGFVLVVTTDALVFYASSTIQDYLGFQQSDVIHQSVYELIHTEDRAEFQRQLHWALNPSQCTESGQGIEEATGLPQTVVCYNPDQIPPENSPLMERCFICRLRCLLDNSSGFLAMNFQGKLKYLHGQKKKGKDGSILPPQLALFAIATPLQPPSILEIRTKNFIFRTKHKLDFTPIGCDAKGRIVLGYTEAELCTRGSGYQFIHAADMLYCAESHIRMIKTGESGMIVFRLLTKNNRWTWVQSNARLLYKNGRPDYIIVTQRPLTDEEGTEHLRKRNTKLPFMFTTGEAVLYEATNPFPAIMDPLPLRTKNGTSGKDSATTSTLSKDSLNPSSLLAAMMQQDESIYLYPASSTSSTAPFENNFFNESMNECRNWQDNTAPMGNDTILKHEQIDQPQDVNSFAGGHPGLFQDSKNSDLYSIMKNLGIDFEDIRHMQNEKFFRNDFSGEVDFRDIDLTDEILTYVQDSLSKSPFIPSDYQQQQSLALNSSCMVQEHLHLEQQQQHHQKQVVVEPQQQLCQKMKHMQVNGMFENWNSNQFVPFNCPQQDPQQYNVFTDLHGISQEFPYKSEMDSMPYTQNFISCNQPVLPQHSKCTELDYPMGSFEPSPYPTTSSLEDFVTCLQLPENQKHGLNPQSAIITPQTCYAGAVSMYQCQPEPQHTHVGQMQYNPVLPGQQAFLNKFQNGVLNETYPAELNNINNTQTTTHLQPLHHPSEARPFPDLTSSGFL
Procedure, shortened: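 Following 24 h of chemical dosing, transfected HepG2 liver cells with cis-driven reporter units were lysed for RNA; reporter mRNA was quantified via RT-PCR and capillary electrophoresis, and responses fitted bidirectionally from DMSO.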

[6] = ATG_AP_2_CIS: Attagene CIS-FACTORIAL HepG2 Assay for human Activator Protein 2 (AP-2) (AID 2282932); conditions: HepG2 AP-2 cis-reporter, Attagene transcription factor profiling; actives raise or lower the signal
Procedure, shortened: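 HepG2 cells were transiently transfected with multiple cis-promoter reporter transcription units and dosed for 24 h. Reporter mRNA was measured by RT-PCR with capillary electrophoresis fluorescence; bidirectional fits relative to DMSO baseline.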

[7] = ATG_BRE_CIS: Attagene CIS-FACTORIAL HepG2 Assay for human Bone Morphogenetic Protein (BMP) Response Element (BRE) (AID 2282933); conditions: HepG2 BMP response element reporter, Attagene transcription factor profiling; actives raise or lower the signal
Procedure, shortened: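 Endogenous transcription factor activity at a BMP response element was monitored in transfected HepG2 cells 24 h after dosing. Fluorescent RT-PCR products were resolved by capillary electrophoresis, and activity was fitted in both directions versus DMSO.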

[8] = ATG_E_Box_CIS: Attagene CIS-FACTORIAL HepG2 Assay for human Enhancer Box (E-box) (AID 2282936); conditions: HepG2 E-box cis-reporter transcription, actives raise or lower the signal
Procedure, shortened: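 HepG2 cells transiently transfected with multiplexed cis-element reporter units sensing endogenous transcription factor activity; 24 h compound exposure. Reporter mRNA measured by RT-PCR, 6-FAM primer extension, HpaI digestion and capillary electrophoresis; bidirectional fit versus DMSO.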

[9] = ATG_M_61_CIS: Attagene CIS-FACTORIAL HepG2 Assay for M61 Transcription Factor (Internal Marker) (AID 2282937); conditions: HepG2 Attagene CIS-FACTORIAL M61 internal marker reporter; actives raise or lower the signal
Procedure, shortened: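 HepG2 cells transiently transfected with cis-element-driven multiple reporter transcription units, dosed for 24 h. Reporter mRNA measured by RT-PCR, 6-FAM primer-extension labelling, HpaI digestion and capillary electrophoresis; bidirectional fit versus DMSO baseline.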

[10] = ATG_M_19_CIS: Attagene CIS-FACTORIAL HepG2 Assay for M19 Transcription Factor (Internal Marker) (AID 2282939); conditions: HepG2 Attagene CIS-FACTORIAL M19 internal marker reporter; actives raise or lower the signal
Procedure, shortened: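 Background-control endpoint from a multiplexed HepG2 reporter panel. Cells carrying cis-regulated reporter constructs are treated 24 h, then reporter transcripts are amplified, fluorescently labelled and sized by capillary electrophoresis. DMSO defines baseline.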

[11] = ATG_ERE_CIS: Attagene CIS-FACTORIAL HepG2 Assay for Estrogen Response Element (ERE) (AID 2282940); conditions: HepG2 ERE cis-reporter, Attagene RNA transcript; actives raise or lower the signal
Procedure, shortened: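 Cells used were human hepatoma HepG2, transfected with multiple reporter transcription units under cis-regulatory promoters. Reporter mRNA, read 24 h post-dosing via fluorescent RT-PCR products on capillary electrophoresis, was fitted bidirectionally relative to DMSO.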

[12] = ATG_Ets_CIS: Attagene CIS-FACTORIAL HepG2 Assay for human Erythroblast Transformation Specific (ETS) (AID 2282941); conditions: HepG2 ETS cis-reporter transcription, actives raise or lower the signal
Procedure, shortened: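 Human HepG2 hepatoma cells were transiently transfected with promoter-driven reporter constructs and treated for 24 hours. Reporter transcripts were quantified by RT-PCR with fluorescent primer extension; bidirectional curve fitting used DMSO as reference.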

[13] = biological target: Hepatocyte nuclear factor 3-beta (Homo sapiens) (UniProt Q9Y261); test: ATG_FoxA2_CIS: Attagene CIS-FACTORIAL HepG2 Assay for human Forkhead box A2 (FOXA2) (AID 2282942); conditions: HepG2 cis-reporter transcription factor activity, 24 h; actives raise or lower the signal
Chain of Hepatocyte nuclear factor 3-beta (Homo sapiens) (Q9Y261 whole entry, looked up): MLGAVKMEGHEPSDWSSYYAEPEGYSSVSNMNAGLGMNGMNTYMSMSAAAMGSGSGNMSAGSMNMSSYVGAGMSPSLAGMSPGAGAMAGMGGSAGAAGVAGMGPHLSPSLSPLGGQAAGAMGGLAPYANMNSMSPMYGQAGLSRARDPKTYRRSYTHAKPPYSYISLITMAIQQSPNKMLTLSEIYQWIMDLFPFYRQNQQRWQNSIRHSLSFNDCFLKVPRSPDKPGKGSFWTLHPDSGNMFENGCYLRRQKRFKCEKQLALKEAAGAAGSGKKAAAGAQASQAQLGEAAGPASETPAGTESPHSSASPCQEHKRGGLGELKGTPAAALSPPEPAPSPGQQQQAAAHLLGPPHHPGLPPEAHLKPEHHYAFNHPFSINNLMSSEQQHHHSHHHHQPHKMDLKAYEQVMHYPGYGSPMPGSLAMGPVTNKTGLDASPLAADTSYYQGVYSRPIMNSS
Procedure, shortened: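 HepG2 cells transiently transfected with multiple cis-regulated reporter transcription units, dosed for 24 h. Reporter mRNA measured by RT-PCR, 6-FAM labelling, HpaI digestion and capillary electrophoresis; bidirectional fitting against DMSO baseline.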

[14] = ATG_FoxO_CIS: Attagene CIS-FACTORIAL HepG2 Assay for human Forkhead box O (FoxO) (AID 2282943); conditions: HepG2 Attagene cis-reporter, FoxO element, mRNA; actives raise or lower the signal
Procedure, shortened: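 24 h chemical exposure, HepG2 with transient cis-MRTU transfection. RNA extraction, oligo(dT) RT, reporter-specific PCR, primer-extension labelling, HpaI digestion, CE fragment analysis; bidirectional fit, DMSO baseline.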

[15] = ATG_GATA_CIS: Attagene CIS-FACTORIAL HepG2 Assay for human GATA Binding Protein (AID 2282944); conditions: HepG2 GATA cis-element reporter, Attagene multiplex mRNA; actives raise or lower the signal
Procedure, shortened: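 Endogenous transcription factor activity was captured through cis-promoter-driven reporters in transfected HepG2 cells. After 24 h exposure, reporter transcripts were quantified by RT-PCR with fluorescent capillary electrophoresis, and responses fitted both directions against DMSO.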

[16] = ATG_GLI_CIS: Attagene CIS-FACTORIAL HepG2 Assay for human Zinc Finger Protein GLI1 (AID 2282945); conditions: HepG2, Attagene cis-factorial reporter mRNA, GLI element; actives raise or lower the signal
Procedure, shortened: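 HepG2 cells transiently transfected with cis-promoter multiplexed reporter units report endogenous transcription factor activity. After 24 h chemical exposure, reporter mRNA was quantified by RT-PCR, 6-FAM labelling, HpaI digestion and capillary electrophoresis, with bidirectional fitting against DMSO.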

[17] = biological target: Retinoic acid receptor alpha (Homo sapiens) (UniProt P10276); test: ATG_DR5_RAR_CIS: Attagene CIS-FACTORIAL HepG2 Assay for human Retinoic Acid Receptor Alpha (RARE), DR5 submotif (AID 2282934); conditions: HepG2 Attagene cis-factorial RARE DR5 reporter, mRNA; actives raise or lower the signal;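 as to AC50: reporter responds to endogenous RAR alpha beta and gamma in HepG2 not RARA alone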
Chain of Retinoic acid receptor alpha (Homo sapiens) (P10276 whole entry, looked up): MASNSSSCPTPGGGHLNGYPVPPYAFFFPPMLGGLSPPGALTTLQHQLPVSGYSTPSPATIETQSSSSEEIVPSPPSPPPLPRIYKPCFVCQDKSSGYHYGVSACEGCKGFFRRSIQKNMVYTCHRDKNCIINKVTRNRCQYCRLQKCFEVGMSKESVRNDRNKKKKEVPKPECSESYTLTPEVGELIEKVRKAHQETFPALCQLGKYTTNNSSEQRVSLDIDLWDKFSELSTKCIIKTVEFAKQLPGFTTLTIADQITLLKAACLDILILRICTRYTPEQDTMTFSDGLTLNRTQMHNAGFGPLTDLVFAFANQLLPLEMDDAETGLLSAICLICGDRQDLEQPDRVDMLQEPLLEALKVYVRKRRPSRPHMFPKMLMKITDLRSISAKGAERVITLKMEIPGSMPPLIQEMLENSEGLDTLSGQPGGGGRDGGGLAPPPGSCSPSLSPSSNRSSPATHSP
Procedure, shortened: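 Transfected HepG2 reporter cells are exposed to chemicals for 24 h. Then RNA is extracted and the DR5 element reporter transcript is measured by RT-PCR and capillary electrophoresis, with bidirectional curve fitting relative to DMSO.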

[18] = biological target: Transcription factor E2F1 (Homo sapiens) (UniProt Q01094); test: ATG_E2F_CIS: Attagene CIS-FACTORIAL HepG2 Assay for human E2F Transcription Factor 1 (AID 2282935); conditions: HepG2 Attagene cis-reporter, E2F reporter RNA transcripts; actives raise or lower the signal
Chain of Transcription factor E2F1 (Homo sapiens) (Q01094 whole entry, looked up): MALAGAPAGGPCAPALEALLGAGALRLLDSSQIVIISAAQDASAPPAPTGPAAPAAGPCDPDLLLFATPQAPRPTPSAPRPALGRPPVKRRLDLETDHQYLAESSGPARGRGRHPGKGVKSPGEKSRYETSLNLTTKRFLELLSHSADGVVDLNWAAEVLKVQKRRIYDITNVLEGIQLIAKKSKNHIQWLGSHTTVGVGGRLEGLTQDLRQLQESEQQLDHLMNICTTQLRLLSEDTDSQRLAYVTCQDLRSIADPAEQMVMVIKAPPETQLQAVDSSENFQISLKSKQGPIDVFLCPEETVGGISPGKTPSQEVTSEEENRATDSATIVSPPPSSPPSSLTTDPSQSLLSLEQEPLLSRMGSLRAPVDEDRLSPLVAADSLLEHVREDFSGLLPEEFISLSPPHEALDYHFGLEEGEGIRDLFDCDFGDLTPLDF
Procedure, shortened: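 HepG2 cells transiently transfected with multiplexed cis-element reporter units, dosed for 24 h. Reporter mRNA measured by RT-PCR, 6-FAM primer-extension labeling, HpaI digestion and capillary electrophoresis; bidirectional fit versus DMSO baseline.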

[19] = ATG_EGR_CIS: Attagene CIS-FACTORIAL HepG2 Assay for human Early Growth Response 1 (EGR1) (AID 2282938); conditions: HepG2 Attagene CIS-FACTORIAL EGR reporter mRNA; actives raise or lower the signal
Procedure, shortened: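 HepG2 cells transiently transfected with cis-promoter-driven multiplexed reporter transcription units; reporter mRNA measured 24 h after compound dosing by RT-PCR, 6-FAM primer extension, HpaI digestion and capillary electrophoresis. Bidirectional fit versus DMSO baseline.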

[20] = ATG_AP_1_CIS: Attagene CIS-FACTORIAL HepG2 Assay for human Activator Protein 1 (AP-1) (AID 2282931); conditions: HepG2 Attagene cis-factorial AP-1 reporter mRNA; actives raise or lower the signal
Procedure, shortened: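 HepG2 cells transiently transfected with cis-element-driven multiplex reporter units; 24 h compound exposure. Reporter mRNA quantified by RT-PCR, FAM-labelled fragments resolved by capillary electrophoresis; bidirectional fit versus DMSO baseline.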

Measured: AC50

CCCCCCCCCCCCCC(=O)O
inactive: [1] | [2] | [3] | [4] | [5] | [6] | [7] | [8] | [9] | [10] | [11] | [12] | [13] | [14] | [15] | [16]

CCC(=O)OCCC(C)CCC=C(C)C (configuration not stated)
inactive: [1] | [2] | [3] | [4] | [5] | [6] | [7] | [18] | [8] | [9] | [19] | [10] | [12] | [13] | [14] | [15] | [16]
active: [17] 72.4 µM

Cc1ccc(C(=O)c2cc(O)c(O)c([N+](=O)[O-])c2)cc1
inactive: [1] | [2] | [5] | [20] | [18] | [9] | [19] | [10] | [12] | [13] | [14] | [15] | [16]
active: [3] 26.3 µM | [6] 27.2 µM | [8] 27 µM

CCCCCC(=O)OCCc1ccccc1
inactive: [1] | [2] | [3] | [5] | [20] | [6] | [7] | [18] | [8] | [9] | [19] | [10] | [11] | [12] | [14] | [15] | [16]

Clc1nc(C(Cl)(Cl)Cl)c(Cl)c(Cl)c1Cl
active: [3] 24.9 µM | [5] 12.6 µM | [20] 28.8 µM | [12] 54.2 µM | [15] 58.8 µM | [16] 55.8 µM
inactive: [1] | [2] | [6] | [8] | [9] | [19] | [10] | [11] | [13] | [14]

CCCCC[Si](OCC)(OCC)OCC
inactive: [1] | [3] | [4] | [5] | [20] | [6] | [7] | [17] | [18] | [8] | [9] | [19] | [10] | [12] | [13] | [14] | [15] | [16]

Cc1ncc([N+](=O)[O-])n1C
inactive: [1] | [2] | [3] | [5] | [6] | [7] | [18] | [8] | [9] | [19] | [10] | [11] | [12] | [14] | [15] | [16]

FC1(F)C(F)(F)C(F)(F)C2(F)C(F)(C1(F)F)C(F)(F)C(F)(F)C1(F)C(F)(F)C(F)(F)C(F)(F)C(F)(F)C12F (configuration not stated)
inactive: [1] | [2] | [3] | [5] | [20] | [6] | [7] | [18] | [8] | [9] | [19] | [10] | [12] | [14] | [15] | [16]

CC(c1cc2ccccc2s1)N(O)C(N)=O (configuration not stated)
inactive: [1] | [2] | [3] | [6] | [7] | [18] | [8] | [19] | [10] | [11] | [12] | [13] | [14] | [15] | [16]
active: [5] 38.2 µM

COc1cc2ncnc(Nc3cccc(Cl)c3)c2cc1OC
active: [6] 5.09 µM | [19] 19.5 µM
inactive: [1] | [2] | [3] | [5] | [20] | [7] | [18] | [9] | [10] | [11] | [12] | [13] | [14] | [15] | [16]

CCCCCCCCC=O
inactive: [1] | [2] | [3] | [20] | [6] | [7] | [18] | [8] | [9] | [19] | [10] | [12] | [14] | [15] | [16]

Cc1cccc(C)c1[N+](=O)[O-]
inactive: [1] | [2] | [3] | [5] | [20] | [6] | [7] | [17] | [18] | [8] | [9] | [19] | [10] | [13] | [14] | [15] | [16]

Nc1cc([N+](=O)[O-])ccc1Cl
active: [5] 20.2 µM
inactive: [1] | [2] | [3] | [20] | [6] | [7] | [18] | [8] | [9] | [19] | [10] | [12] | [13] | [14] | [15] | [16]

CSc1nnc(C(C)(C)C)c(=O)[nH]1
inactive: [1] | [2] | [3] | [5] | [20] | [6] | [7] | [18] | [8] | [9] | [19] | [10] | [11] | [13] | [14] | [15] | [16]
